The text below walks through data of PubChem BioAssay AID743363 (Broad Institute, 2014).

SMILES strings stand for the structures. Active and inactive are the calls of the source. The rule behind the calls is not given here.

The nature of this test: interference with FL-DTB/streptavidin displacement signal, dose response, counter-screen, biochemical, dry powder samples (AID 743363). The settings on record: FL-DTB/streptavidin fluorescence displacement counter-screen, BioD coupled; series mostly up to 10 µM. On the technique in general: A counterscreen serves to expose hits that act by an unwanted route or on another target.
Take `O=C(c1ccc2c(c1)OCO2)N1CCN(c2ccc(C(F)(F)F)cc2)CC1`: the compound was classed as inactive.

On to `CNC(=O)c1ccc(N2CCN(C(=O)c3ccc4c(c3)OCO4)CC2)cc1`, for which the compound was called inactive.

Regarding `CC(=O)c1ccc(N2CCN(C(=O)c3ccc4c(c3)OC(C)(C)O4)CC2)cc1`, the result was inactive.

For `O=C(c1ccc2c(c1)OCO2)N1CCN(c2ccc(S(=O)(=O)C(F)F)cc2)CC1`, the outcome was inactive.

Turning to `COc1ccc(NC(=O)N2CC[C@@H]3[C@@H](CO)N(C)c4ccc(-c5cccc(F)c5)cc4[C@@H]32)cc1`, the compound was called inactive.

For `CC(=O)c1ccc(N2CCN(C(=O)c3ccc4c(c3)OC(F)(F)O4)CC2)cc1`, the compound was called inactive.

As to `COc1ccccc1C(=O)N1CCN(c2ccc(C(C)=O)cc2)CC1`, the call was inactive.

Turning to `CN1c2ccc(-c3cccc(F)c3)cc2[C@@H]2[C@@H](CCN2C(=O)c2ccc3c(c2)OCO3)[C@@H]1CO`, the call was inactive.

With `CC(=O)c1ccc(N2CCN(C(=O)c3cccc4c3OCO4)CC2)cc1`, the call was inactive.

As for `O=C(c1ccc2c(c1)OCO2)N1CCN(c2ccc(OC(F)(F)F)cc2)CC1`, the compound was called inactive.

For the compound `CC(=O)c1ccc(N2CCN(C(=O)c3ccccc3Cl)CC2)cc1`, the outcome was inactive.

For `CC(=O)c1ccc(N2CCN(C(=O)c3ccc4c(c3)OCO4)[C@H](C)C2)cc1`, the call was inactive.

`CC(=O)c1ccc(N2CCN(C(=O)c3cc4c(cc3C)OCO4)CC2)cc1`: the call was inactive.

As for `CC(=O)c1ccc(N2CCN(C(=O)c3ccc4ocnc4c3)CC2)cc1`, the compound was classed as inactive.

Consider `COC(=O)CCCCCCC(=O)N1CC[C@@H]2[C@@H](CO)N(C)c3ccc(-c4cccc(F)c4)cc3[C@@H]21`, for which the compound was classed as inactive.

Regarding `CN1c2ccc(-c3cccc(F)c3)cc2[C@H]2[C@H](CCN2C(=O)CCCCCCC(=O)O)[C@H]1CO`, the call was inactive.

Turning to `COCC(=O)N1CC[C@@H]2[C@@H](CO)N(C)c3ccc(-c4cccc(F)c4)cc3[C@@H]21`, the outcome was inactive.

For `COc1ccc(NC(=O)N2CC[C@@H]3[C@@H](CO)N(C)c4ccc(-c5ccc(F)cc5)cc4[C@@H]32)cc1`, the compound was classed as inactive.

With `CN1c2ccc(-c3cccc(F)c3)cc2[C@H]2[C@H](CCN2C(=O)Nc2ccccc2F)[C@H]1CO`, the call was inactive.

As for `COC(=O)c1ccc(N2CCN(C(=O)c3ccc4c(c3)OCO4)CC2)cc1`, the outcome was inactive.

Turning to `N#Cc1ccc(N2CCN(C(=O)c3ccc4c(c3)OCO4)CC2)cc1`, the compound was classed as inactive.

In the case of `CNS(=O)(=O)c1ccc(N2CCN(C(=O)c3ccc4c(c3)OCO4)CC2)cc1`, the compound was called inactive.

For `CC(=O)c1ccc(N2CCN(C(=O)c3cc4c(cn3)OCO4)CC2)cc1`, the result was inactive.

Regarding `CC(=O)c1ccc(N2CC3(CN(C(=O)c4ccc5c(c4)OCO5)C3)C2)cc1`, the result was inactive.

In the case of `COc1cccc(NC(=O)N2CC[C@@H]3[C@@H](CO)N(C)c4ccc(-c5cccc(F)c5)cc4[C@@H]32)c1`, the compound was called inactive.

With `COc1ccccc1NC(=O)N1CC[C@@H]2[C@@H](CO)N(C)c3ccc(-c4cccc(F)c4)cc3[C@@H]21`, the compound was classed as inactive.

As to `CN1c2ccc(-c3ccc(F)cc3)cc2[C@H]2[C@H](CCN2C(=O)Nc2ccc(F)cc2)[C@H]1CO`, the result was inactive.

With `COc1ccc(C(=O)N2CCN(c3ccc(C(C)=O)cc3)CC2)cc1OC`, the call was inactive.

As for `CN1c2ccc(-c3ccc(F)cc3)cc2[C@H]2[C@H](CCN2C(=O)Nc2cc(F)ccc2F)[C@H]1CO`, the call was inactive.

On to `CC(C)NC(=O)N1CC[C@@H]2[C@@H](CO)N(C)c3ccc(-c4ccc(F)cc4)cc3[C@@H]21`, for which the outcome was inactive.
